Test results as given in PubChem BioAssay (EPA / NIEHS).
Records with an inconclusive call do not appear. Activity calls are given as the source filed them. Rule for the calls: active = hit-call score of the fitted dose curve at least 0.9, where 1 is the maximum; inconclusive = response in the unintended direction; inactive = score below 0.9.

target: Retinoic acid receptor RXR-alpha (Homo sapiens) (UniProt P19793); assay: ATG_RXRa_TRANS: Attagene TRANS-FACTORIAL HepG2 Assay for human Retinoid X Receptor alpha (RXRa) (AID 2283012)
Sequence (P19793 whole entry, looked up, the tested form may be a part): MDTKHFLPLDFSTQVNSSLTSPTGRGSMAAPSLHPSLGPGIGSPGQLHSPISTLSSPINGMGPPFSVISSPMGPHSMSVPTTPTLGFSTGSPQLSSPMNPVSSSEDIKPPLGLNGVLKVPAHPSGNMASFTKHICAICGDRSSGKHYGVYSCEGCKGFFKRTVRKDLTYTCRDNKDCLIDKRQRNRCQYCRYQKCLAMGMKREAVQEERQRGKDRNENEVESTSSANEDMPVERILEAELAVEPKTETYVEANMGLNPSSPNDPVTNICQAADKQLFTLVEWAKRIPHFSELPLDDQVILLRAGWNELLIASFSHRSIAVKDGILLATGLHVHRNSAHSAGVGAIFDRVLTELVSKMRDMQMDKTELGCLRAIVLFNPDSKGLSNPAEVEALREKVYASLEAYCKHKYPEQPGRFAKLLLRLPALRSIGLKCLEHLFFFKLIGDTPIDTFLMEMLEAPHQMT
How it was run: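 TRANS format reporting activity of exogenous RXRa-Gal4 chimera in transiently transfected HepG2, 24 h exposure. Reporter transcripts quantified by RT-PCR with capillary electrophoresis, with gain of signal scored relative to DMSO.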

outcome, inactive:
O=C(O)CCCCCCCCCC(=O)O
CC(C)(C)C(=O)C=Cc1ccc(Cl)cc1
Clc1nc2ccccc2s1
FC(F)(F)C(=NOCC1OCCO1)c1ccc(Cl)cc1
Cc1ccc(N/N=c2\c(=O)cc/c(=N/Nc3ccc(S(=O)(=O)O)cc3)c2=O)c(C)c1
CNC(=S)N(C)C
C[Si](C)(CCCN)O[Si](C)(C)CCCN
CC1=NN(c2cc(S(=O)(=O)O)ccc2Cl)C(=O)C1N=Nc1ccccc1 (stereo unspecified)
CC(C)(C)c1ccc(OC(=O)c2ccccc2O)cc1
CCCCCCCCCCOC(C)=O
Cc1ccc2oc(=O)ccc2c1
CCCCCCCCCCc1ccccc1
COc1c2ccoc2cc2oc(=O)ccc12
COc1ccc([C@@H]2CC(=O)c3c(O)cc(O[C@@H]4O[C@H](CO[C@@H]5O[C@@H](C)[C@H](O)[C@@H](O)[C@H]5O)[C@@H](O)[C@H](O)[C@H]4O)cc3O2)cc1OC
O=C1CC2CC1C1CCCC21 (stereo unspecified)
CC(C)(C)c1ccc(N)cc1
CC(C)c1ccc2cc(C(C)C)ccc2c1
COc1cc(NC(=O)CC(C)=O)c(OC)cc1Cl
CC1=CC[C@H](C(C)C)C=C1
CC1=Nc2ccc3ccccc3c2C1(C)C
O=C1c2ccccc2C(=O)C1c1nc2ccccc2c(Br)c1O
SCCc1cnccn1
Cc1cccc(C(=O)O)c1
CCCCCCCCCCC=CC#N
C[C@]12CCC(=O)C=C1CC[C@@H]1[C@@H]2C(=O)C[C@@]2(C)[C@H]1CC[C@]2(O)C(=O)CO
COC(=O)c1ccc2cc(C(=O)OC)ccc2c1
